Assay results published in publication PMC4552634, “A New Set of Chemical Starting Points with Plasmodium falciparum Transmission-Blocking Potential for Antimalarial Drug Discovery” (PLoS ONE, 2015).
Where two headings read alike, the source gives them in different places. About 3,200 (25%) of roughly 13,000 compounds showed an effect of 50% or more. This is one part of the list.

System: P. falciparum stage V gametocytes
Design: BacTiter-Glo ATP luminescence viability of purified stage V gametocytes in 384-well plates, per cent inhibition versus DMSO
Settings: 48 h, 5 µM, inhibitor

SMILES	% Inhibition	% Inhibition (% Inhibition)
Cc1cc(C(=O)Nc2ccc3c(c2)CCN3C2CCN(Cc3cc(F)cc(F)c3F)C2)no1 (stereo not drawn) [TCMDC-135083]	0.2789%	–
O=C(N[C@H]1CCN(Cc2ccc(OC3CCN(Cc4ccccc4)CC3)cc2)C1)c1ccc(Cl)c(Cl)c1 [TCMDC-140265]	57.35%	–
CNc1ccc(CNCc2ccc(-c3ccc(-c4nc5cc(C(F)(F)F)ccc5[nH]4)s3)cc2)cc1.O=C(O)C(F)(F)F [TCMDC-132985]	42.48%	–
C#CCOc1ccc(CC(C)NCC(O)c2cccc(C(F)(F)F)c2)cc1 (stereo not drawn) [TCMDC-131480]	12.31%	–
CCCc1nc2c(N3CCCN(C(=O)NC4CCCCC4)CC3)cccc2n1Cc1ccccn1 [TCMDC-134632]	-23.2%	–
CN(c1ccc(NC(=O)Nc2cc(C(C)(C)C)on2)cc1)c1ccnc(NCCOC(=O)Nc2cc(C(C)(C)C)on2)n1 [TCMDC-141707]	55.26%	–
O=C(c1ccc(F)c(F)c1)N1CCOC(CCN2CCC(c3ccccc3)CC2)(c2ccc(Cl)c(Cl)c2)C1 (stereo not drawn) [TCMDC-135337]	-91.33%	–
CC(C)(C)C1CCc2nc(N)nc(N)c2C1 (stereo not drawn) [TCMDC-137954]	82.06%	–
O=C(O[C@H]1CN[C@H](C#Cc2cc3ncnc(Nc4ccc5c(ccn5S(=O)(=O)c5cccs5)c4)c3s2)C1)N1CCOCC1 [TCMDC-134691]	26.92%	–
Cc1ccc(NC(=O)c2cc(Br)cc(N3CCC(N(C)C)CC3)c2)cc1F [TCMDC-135144]	-10.77%	–
CC(C)Nc1nc(NCCc2cnc[nH]2)nc(NCc2cccc3ccccc23)n1 [TCMDC-139736]	1.941%	–
O=C(/C=C/c1ccc(C(F)(F)F)cc1)NCCCCCN1CCCN(C(=O)Nc2ccc(Cl)c(C(F)(F)F)c2)CC1 [TCMDC-136105]	-22.56%	–
Cc1[nH]c(C)c(-c2ccc(Oc3ccc(OC(F)(F)F)cc3)cc2)c(=O)c1Br [TCMDC-137325]	–	14.7%
Oc1ccc(CCNc2nc(NCCCOc3cccc(CN4CCCCC4)c3Cl)nc(N3CCNCC3)n2)cc1 [TCMDC-134045]	-20.8%	–
CCCCCCn1ccc2c3c(N)nc(N)nc3ccc21 [TCMDC-137994]	106.4%	–
COc1ccc2nccc([C@@H](O)CN3CCC(NC(=O)/C=C/c4cc([N+](=O)[O-])ccc4OC)CC3)c2c1 [TCMDC-141044]	-26.66%	–
COc1ccc(-c2cc(-c3nc4ccc(C(=O)N5CCOCC5)cc4[nH]3)c(=O)n(C)c2)cc1OC [TCMDC-135055]	52.78%	–
O=C(Nc1ccccc1)N(Cc1ccccc1-c1cccc(CNC2CCCC2)c1)C1CCN(Cc2ccccc2)CC1 [TCMDC-140581]	108.7%	–
COc1cc(Nc2ccnc3ccc(C(C)(C)C)cc23)cc(OC)c1OC [TCMDC-138886]	-36.54%	–
O=C(Nc1ccc(-c2cccc(-c3nc4ccccc4[nH]3)c2)cc1)NC1CC1c1ccccc1 (stereo not drawn) [TCMDC-133257]	-13.71%	–
Cc1nc(-c2cccc(Nc3ccnc4cc(-c5nccs5)ccc34)c2)no1 [TCMDC-138334]	113.3%	–
CCCNCc1ccc(-c2ccc(CN(CC3CCCO3)C(=O)COc3ccccc3Cl)cc2)nc1 (stereo not drawn) [TCMDC-141542]	45.23%	–
CC1(C)[C@H]2CC[C@@H](CNc3nc(NCCc4cnc[nH]4)nc(NCc4cc(F)ccc4F)n3)[C@@H]1C2 [TCMDC-139317]	-2.684%	–
CC(C)CNC(=O)c1ccnc(-c2ccc(CNCCCc3ccccc3)cc2)c1 [TCMDC-134252]	-3.007%	–
COc1cc2nc(N3CCC(CNC(=O)c4ccc(-c5ccc(Cl)cc5)cc4)CC3)nc(N)c2cc1OC [TCMDC-138718]	145.1%	–
CCCCCN(C(=O)Nc1cc(C(F)(F)F)cc(C(F)(F)F)c1)C(C)c1nc2ccccc2c(=O)n1CC (stereo not drawn) [TCMDC-124043]	-29.97%	–

SMILES	% Inhibition	% Inhibition (% Inhibition)
O=C(O)C(F)(F)F.c1ccc(CCNCc2ccc(-c3cccc(-c4nc5ccccc5[nH]4)c3)cc2)nc1 [TCMDC-132537]	93.06%	–
CCCCN(CCCC)CCCN(CCCN(CCCC)CCCC)c1cc(C)nc(Nc2ccc3cc(Br)ccc3c2)n1 [TCMDC-138005]	117%	–
O=C(Nc1cccc(CN2CCCN(Cc3ncc[nH]3)CC2)c1)c1cc2ccccc2s1 [TCMDC-141877]	80.03%	–
CCNC(C)(C)CN(Cc1ccc(-c2ccc(C(F)(F)F)cc2)cc1)C(=O)Cn1c(SCc2ccc(F)cc2)nc(=O)c2c1CCC2 [TCMDC-140977]	131.5%	–
CCc1cn2c3c(cc(C(=O)N[C@@H](Cc4ccccc4)[C@H](O)CNCc4cccc(C)c4)cc13)N(C)S(=O)(=O)CC2 [TCMDC-135923]	15.33%	–
COc1ccc(-c2ccc(Nc3cccc(S(=O)(=O)CCN4CCC(CCN(C)C)CC4)c3)nc2)cn1 [TCMDC-134376]	26.53%	–
CN1CCC[C@H]1COc1ccc(CN2CC[C@H](NC(=O)c3ccc(Cl)c(Cl)c3)C2)cc1Br [TCMDC-140285]	31.25%	–
CCC(=O)Nc1ccc(C(O)CN2CCC3(C=Cc4ccccc4O3)CC2)cc1 (stereo not drawn) [TCMDC-124852]	40%	–
CC(C)CCNC(=O)[C@@H]1[C@H]2C(=O)N(C3CCCCC3)C(=O)[C@H]2[C@H]2C=C[C@@H]3C(c4ccc(C(C)(C)C)cc4)=NO[C@@H]3N21 [TCMDC-139763]	-31.5%	–
COc1ccc2nccc(N3CCN(CCNCc4ccc5c(n4)NC(=O)CS5)CC3)c2c1.Cl [TCMDC-141962]	5.259%	–
CN1CCC(NCc2ccc(-c3ccc(C(F)(F)F)cc3)cc2)CC1 [TCMDC-141094]	-30.31%	–
CN1CCN(c2cccc(NC(=O)c3ccc(-c4ccc(C#N)cc4)cc3)c2)CC1 [TCMDC-138669]	-26.05%	–
CCN1CCN(c2ccc(NC(=O)c3cc4c(C)nn(-c5ccccc5)c4s3)cc2C)CC1 [TCMDC-125105]	8.854%	–
CN1CCC(C(=O)Nc2cccc(-c3ccc(-c4nc5ccc(C(F)(F)F)cc5[nH]4)cc3)c2)CC1 [TCMDC-132190]	21.59%	–
Cc1ccc(Nc2c3ccccc3nc3ccc(C)cc23)cc1 [TCMDC-124153]	-51.64%	–
CO/C(=C\C=C\c1cc2cc(Cl)c(Cl)cc2[nH]1)C(=O)NCCCN1CCN(c2cccc(O)c2)CC1 [TCMDC-139248]	6.724%	–
CN1CCN(c2nsc3ccc(-c4ccc(OCCN5CCCC5)cc4)cc23)CC1 [TCMDC-133436]	111.5%	–
CCCCCCNCc1c(O)ccc2c(CNCCCCCC)c(O)ccc12 [TCMDC-137592]	-1.678%	–
Cc1cc(C)n(Cc2ccc(C(=O)NCC3CCCCC3)cc2)n1 [TCMDC-141404]	-4.003%	–
COc1cc2nccc(Nc3ccc4c(cnn4Cc4cccc(F)c4)c3)c2cc1OC.Cl [TCMDC-138105]	-72.46%	–
CC(C)n1c(C2CCN(CC3CCN(C(=O)/C=C/c4ccc(Cl)c(Cl)c4)CC3)CC2)nc2ccccc21 [TCMDC-140212]	-15.48%	–
COc1cccc(-c2cc(-c3ccc(NC(=O)c4ccccc4)cc3)c3c(N)ncnc3n2)c1 [TCMDC-134855]	-19.07%	–
Cc1noc(-c2ccccc2)c1NC(=O)N1CCN(CCCCCCNC(=O)/C=C/c2ccc(Cl)c(Cl)c2)CC1 [TCMDC-135892]	75.05%	–
COc1cc2nc(N3CCC(CNC(=O)c4ccc(-c5ccc(C(=O)N(C)C)cc5O)cc4)CC3)nc(N)c2cc1OC [TCMDC-138752]	72.56%	–
COc1cccc(-c2cnc(N)c(-c3nc4cc(Cl)c(F)cc4[nH]3)c2)c1 [TCMDC-138792]	26.62%	–
COC(=O)C(c1ccc(NC(=O)[C@H](CC(C)C)NC(=O)OC(C)(C)C)cc1)c1ccc(NC(=O)[C@H](CC(C)C)NC(=O)OC(C)(C)C)cc1 [TCMDC-131874]	-21.29%	–

SMILES	% Inhibition	% Inhibition (% Inhibition)
C#CCCC(=O)Nc1cccc(-c2cccc(-c3nc4ccc(C(F)(F)F)cc4[nH]3)c2)c1 [TCMDC-136856]	5.566%	–
COc1ccc2nccc([C@@H](O)CN3CCC(NC(=O)c4ccc(Oc5ccccc5)cc4)CC3)c2c1 [TCMDC-141028]	-18.23%	–
Oc1ccc(CCNc2nc(NCc3ccc4cc(Cl)ccc4c3)nc(N3CCNCC3)n2)cc1 [TCMDC-133782]	-8.892%	–
CN1CCN(CC(=O)Nc2ccc(-c3cccc(-c4nc5ccc(F)cc5[nH]4)c3)cc2)CC1 [TCMDC-136973]	-61.95%	–
CN(Cc1cnc2nc(N)nc(N)c2n1)c1ccc(C(=O)NC(CCC(=O)O)C(=O)O)cc1 (stereo not drawn) [TCMDC-125488]	–	31.4%
NC(=O)c1cccc(C(=O)Nc2ccc(-c3cccc(-c4nc5ccc(F)cc5[nH]4)c3)cc2)c1 [TCMDC-132196]	-0.7681%	–
CCOC(=O)c1ccc(NC(=O)c2ccccc2C(=O)O)cc1 [TCMDC-125804]	12.67%	–
Cc1nc2nc(N)nc(N)c2c(C)c1Cc1cccc(C(F)(F)F)c1 [TCMDC-137658]	-3.325%	–
Clc1ccc(CNCC2CCN(CC3CCCCC3)CC2)cc1Cl [TCMDC-139467]	-4.599%	–
CCc1ccc(-c2nc3cc(NC(=O)c4ccc([N+](=O)[O-])o4)ccc3o2)cc1 [TCMDC-123924]	1.176%	–
COc1ccc(CNC2CCN(C)CC2)cc1-c1ccc(S(=O)(=O)NCCc2ccccn2)c(F)c1 [TCMDC-132264]	102.9%	–
CCCCCCc1cc2cc(-c3csc(C=Cc4ccccc4)n3)c(=O)oc2cc1O [TCMDC-125662]	-11.21%	–
O=C(NCc1cccc(CN2CCOCC2)c1)c1cc(Br)cc(N2CCN(c3ccncc3)CC2)c1 [TCMDC-135152]	69.44%	–
Cc1[nH]c(C)c(-c2ccc(Oc3ccc(OC(F)(F)F)cc3)cc2)c(=O)c1Br [TCMDC-138826]	–	69.76%
CCCN1CCN(c2ccccc2NS(=O)(=O)c2ccc(C(=O)Nc3ccc(Cl)cc3)cc2)CC1 [TCMDC-136350]	1.888%	–
COc1ccc(CN2CCN(CCOC(c3ccc(F)cc3)c3ccc(F)cc3)CC2)c(O)c1 [TCMDC-135694]	24.37%	–
CCCCCc1cc(O)c2c(c1)OC(C)(C)CC2C1=CCN(Cc2cccnc2)CC1 (stereo not drawn) [TCMDC-131417]	-23.46%	–
CC(C)(C)c1ccc2nc(-c3ccc(/C=C/C(=O)NC4CCN(Cc5ccccc5)CC4)cc3)[nH]c2c1 [TCMDC-140456]	48.62%	–
O=C(O)C(F)(F)F.O=C(O)Cc1ccc(-c2c[nH]c3ncc(-c4cccc5ncccc45)cc23)cc1 [TCMDC-136372]	46.28%	–
CCCCCCCN(CCCCCCC)CCCC(=O)Nc1ccnc2ccc(OC)cc12.O=C(O)C(=O)O [TCMDC-139843]	-16.87%	–
O=C(NCc1ccc(Cl)c(Cl)c1)c1cc(CNC2CCNCC2)ccc1O [TCMDC-140774]	49.2%	–
Cc1ccc2c(N/N=C/c3ccccc3[N+](=O)[O-])cc(C)nc2c1 [TCMDC-142071]	26.69%	–
S=c1nc(-c2ccccc2)n2ccsc2n1 [TCMDC-123905]	9.815%	–
Cc1cccc(OC(C)C(=O)Nc2cc(C(F)(F)F)ccc2N2CCOCC2)c1 (stereo not drawn) [TCMDC-125116]	-67.15%	–
Cc1cccc(-n2c(=O)c3c4c(sc3n3c(SCCC(C)C)nnc23)CCCC4)c1 [TCMDC-125651]	34.66%	–
CC(C)N1CCN(CCCCNc2c3ccccc3nc3ccccc23)CC1 [TCMDC-137573]	93.57%	–
